Reference: PubChem BioAssay AID1159580 (chemical genetic matrix, 2015)
Among all 5,500 compounds or so, about 2,000 (36%) were called active. Not shown: some 18% with an inconclusive outcome. No stated cut-off is given here; in the data, active means normalized growth mostly below about 0.91 (no sharp cut-off); inconclusive means no clear call, values can overlap the other calls; inactive means mostly above about 0.92. The list shows a part of the results.

Assay: chemical genetic growth profiling, strain panel (AID 1159580);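 further: tested at 20 µM; growth read once vehicle control cultures reached saturation at 30 °C; 1 = growth at the plate median or of vehicle wells; lower values mean less growth of the strain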
Conditions: S. cerevisiae deletion strains, growth OD
[1] = locus YDL101C, strain DUN1, hits give low values
[2] = locus YHR030C, strain SLT2, hits give low values
[3] = locus YHR079C, strain IRE1, hits give low values
[4] = locus YJL095W, strain BCK1, hits give low values
[5] = locus YJR066W, strain TOR1, hits give low values
[6] = locus YLR113W, strain HOG1, hits give low values
[7] = locus YNL183C, strain NPR1, hits give low values
[8] = locus YOR061W, strain CKA2, hits give low values
[9] = locus YOR231W, strain MKK1, hits give low values
[10] = locus YPL256C, strain CLN2, hits give low values

Measured: normalized growth

Clc1ccccc1N/N=C\Cc1nnnn1-c1ccccc1
active: locus YGR092W, strain DBF2, hits give low values 0.282 | [8] 0.567
inactive: locus YAR019C, strain CDC15, hits give low values 0.982 | locus YBL105C, strain PKC1, hits give low values 0.966 | locus YBR135W, strain CKS1, hits give low values 0.962 | locus YBR136W, strain MEC1, hits give low values 0.966 | locus YBR160W, strain CDC28, hits give low values 0.97 | locus YDL017W, strain CDC7, hits give low values 0.98 | locus YDL028C, strain MPS1, hits give low values 0.972 | [1] 0.976 | locus YDL108W, strain KIN28, hits give low values 0.974 | locus YDL132W, strain cdc53, hits give low values 0.953 | locus YDL214C, strain PRR2, hits give low values 0.904 | locus YDR052C, strain DBF4, hits give low values 0.974 | locus YDR054C, strain cdc34, hits give low values 0.96 | locus YDR226W, strain ADK1, hits give low values 0.972 | locus YDR477W, strain SNF1, hits give low values 0.898 | locus YER123W, strain YCK3, hits give low values 0.729 | locus YER133W, strain GLC7, hits give low values 0.91 | locus YFL009W, strain cdc4, hits give low values 0.965 | locus YFL029C, strain CAK1, hits give low values 0.966 | locus YFR003C, strain YPI1, hits give low values 0.97 | locus YFR019W, strain FAB1, hits give low values 0.831 | locus YFR028C, strain CDC14, hits give low values 0.957 | locus YGR040W, strain KSS1, hits give low values 0.91 | locus YGR052W, strain FMP48, hits give low values 0.827 | [2] 0.924 | [3] 0.85 | locus YHR082C, strain KSP1, hits give low values 0.951 | locus YHR205W, strain SCH9, hits give low values 0.863 | locus YIL147C, strain SLN1, hits give low values 0.971 | [4] 0.716 | locus YJL128C, strain PBS2, hits give low values 0.951 | locus YJL157C, strain FAR1, hits give low values 0.893 | locus YJR016C, strain ILV3, hits give low values 0.96 | locus YJR066W, strain TOR1 (second series), hits give low values 0.774 | [5] 0.888 | locus YKL048C, strain ELM1, hits give low values 0.92 | locus YKL067W, strain YNK1, hits give low values 0.89 | locus YKL101W, strain HSL1, hits give low values 0.889 | locus YKL193C, strain SDS22, hits give low values 0.966 | locus YKL203C, strain TOR2, hits give low values 0.929 | [6] 0.923 | locus YLR133W, strain CKI1, hits give low values 0.888 | locus YLR403W, strain SFP1, hits give low values 0.814 | locus YML070W, strain DAK1, hits give low values 0.787 | locus YMR001C, strain CDC5, hits give low values 0.967 | locus YMR205C, strain PFK2 (second series), hits give low values 0.92 | locus YMR277W, strain FCP1, hits give low values 0.969 | locus YNL006W, strain LST8, hits give low values 0.98 | locus YNL020C, strain ARK1, hits give low values 0.878 | locus YNL161W, strain CBK1, hits give low values 0.974 | [7] 0.89 | locus YNL207W, strain RIO2, hits give low values 0.958 | locus YNL222W, strain SSU72, hits give low values 0.973 | locus YNL307C, strain MCK1 (second series), hits give low values 0.669 | locus YOL078W, strain AVO1, hits give low values 0.962 | locus YOL136C, strain PFK27, hits give low values 0.795 | locus YOR119C, strain RIO1, hits give low values 0.924 | [9] 0.845 | locus YOR329C, strain SCD5, hits give low values 0.971 | locus YPL031C, strain PHO85, hits give low values 0.853 | locus YPL153C, strain RAD53, hits give low values 0.832 | locus YPL204W, strain HRR25, hits give low values 0.818 | locus YPL209C, strain IPL1, hits give low values 0.967 | [10] 0.99 | locus YPR025C, strain CCL1, hits give low values 0.973 | locus YPR106W, strain ISR1, hits give low values 0.98 | locus YPR111W, strain DBF20, hits give low values 0.963 | strain NNK1, hits give low values 0.992 | strain TSCII, hits give low values 0.963

CS(=O)(=O)c1ccc([C@@H](O)[C@H](CF)NC(=O)C(Cl)Cl)cc1
inactive: [2] 1.03 | [3] 0.953 | [4] 0.973 | [5] 0.956 | [6] 0.935 | [7] 0.909 | [9] 0.969 | [10] 0.943

Cc1cc(=O)c2c(o1)-c1c(cc(O)c(O)c1C(=O)O)OC2
inactive: locus YBR021W, strain FUR4, hits give low values 0.96 | locus YBR229C, strain ROT2, hits give low values 0.996 | locus YCL029C, strain bik1, hits give low values 1.03 | locus YDL035C, strain GPR1, hits give low values 1 | locus YDL074C, strain BRE1, hits give low values 0.984 | [1] 1 | locus YDL134C, strain PPH21, hits give low values 1 | locus YDL185W, strain tfp1, hits give low values 1.01 | locus YDL192W, strain arf1, hits give low values 1.01 | locus YDR101C, strain arx1, hits give low values 1.01 | locus YDR150W, strain NUM1, hits give low values 0.97 | locus YDR162C, strain NBP2, hits give low values 0.987 | locus YDR318W, strain mcm21, hits give low values 1.01 | locus YDR388W, hits give low values 1.01 | locus YDR502C, strain sam2, hits give low values 1.03 | locus YEL061C, strain CIN8, hits give low values 1 | locus YER110C, hits give low values 1.03 | locus YER155C, strain BEM2, hits give low values 1.01 | locus YER167W, strain BCK2, hits give low values 1.02 | locus YGL078C, strain dbp3, hits give low values 1.02 | locus YGL086W, strain mad1, hits give low values 1.02 | locus YGL248W, strain PDE1, hits give low values 0.996 | locus YGR078C, strain PAC10, hits give low values 0.991 | locus YGR135W, strain pre9, hits give low values 1.02 | locus YGR252W, strain gcn5, hits give low values 0.997 | [2] 1.01 | locus YHR079C, strain IRE1 (second series), hits give low values 1.01 | locus YHR094C, strain hxt1, hits give low values 1.02 | locus YHR129C, strain ARP1, hits give low values 1.01 | locus YHR200W, strain rpn10, hits give low values 1.03 | locus YIL066C, strain RNR3, hits give low values 0.99 | locus YIL073C, strain SPO22, hits give low values 1.05 | locus YIL125W, strain kgd1, hits give low values 1.03 | locus YIR030C, strain dcg1, hits give low values 1.02 | [4] 0.998 | locus YJL134W, strain LCB3, hits give low values 1.01 | locus YJL168C, strain set2, hits give low values 1.02 | locus YJL187C, strain SWE1 (second series), hits give low values 1.02 | locus YJR043C, strain POL32, hits give low values 0.997 | locus YKL009W, strain mrt4, hits give low values 1.03 | locus YKL068W, hits give low values 1.01 | locus YKL085W, strain MDH1 (second series), hits give low values 1.01 | locus YKL085W, strain MDH1, hits give low values 1.01 | locus YKR001C, strain vps1, hits give low values 1.02 | locus YLR039C, strain RIC1, hits give low values 0.973 | locus YLR058C, strain SHM2, hits give low values 1.01 | locus YLR102C, strain apc9, hits give low values 1.01 | locus YLR262C, strain YPT6, hits give low values 1.02 | locus YLR268W, strain sec22, hits give low values 1.02 | locus YLR330W, strain CHS5, hits give low values 0.991 | locus YLR342W, strain FKS1 (second series), hits give low values 0.966 | locus YLR371W, strain rom2, hits give low values 1.03 | locus YLR418C, strain cdc73, hits give low values 1.05 | locus YML016C, strain PPZ1, hits give low values 0.998 | locus YML032C, strain rad52, hits give low values 1.01 | locus YML124C, strain tub3, hits give low values 1.01 | locus YMR078C, strain ctf18, hits give low values 1.02 | locus YMR223W, strain ubp8, hits give low values 1.01 | locus YMR263W, strain SAP30, hits give low values 1 | locus YMR307W, strain GAS1, hits give low values 0.935 | locus YNL067W, strain RPL9B, hits give low values 0.987 | locus YNL153C, strain GIM3, hits give low values 1 | locus YNL233W, strain BNI4, hits give low values 1.02 | locus YNL250W, strain rad50, hits give low values 1.03 | locus YNL271C, strain bni1, hits give low values 1.02 | locus YNL298W, strain CLA4, hits give low values 1.03 | locus YNL307C, strain MCK1, hits give low values 1.02 | locus YNR052C, strain pop2, hits give low values 1.02 | locus YOL006C, strain TOP1, hits give low values 0.969 | locus YOL012C, strain htz1 0.545 | locus YOL147C, strain pex11, hits give low values 1.02 | [8] 1.01 | locus YOR069W, strain VPS5, hits give low values 1 | locus YOR136W, strain idh2, hits give low values 1.03 | locus YOR144C, strain elg1, hits give low values 1.01 | locus YOR184W, strain ser1, hits give low values 1.03 | locus YOR316C, strain cot1, hits give low values 1.01 | locus YPL055C, strain LGE1, hits give low values 1.01 | locus YPR119W, strain clb2, hits give low values 1.01 | locus YPR141C, strain kar3, hits give low values 1.02 | locus YPR163C, strain tif3, hits give low values 1.01 | locus YPR167C, strain met16, hits give low values 1.03 | strain wtn01, hits give low values 1.02
